Bioassay records (PubChem)
The list is not random: actives were taken first. Their share in the collection is about 19%.
IL1B secr inh – blocks inflammasome-driven IL-1 beta release; 4.7% of 360,000 active; activity change, % at 57.5 µM; THP-1 LPS/ATP IL-1B secretion, AlphaLISA, 16 h; active compounds read low; AID 743279; in the data active means activity change below about -50%; inconclusive means mostly about -30% to -49%
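Secreted IL-1B measured by AlphaLISA bead assay after 16 h compound exposure of THP-1 cells; compounds (final up to 57.5 uM) added 1 h before LPS (250 ng/mL) and ATP (1.25 mM) stimulation; lower signal means less secretion.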
DT40 TDP1 CPT – growth inhibition of DT40 Tdp1-/-;hTDP1 cells with camptothecin (screen for TDP1 inhibitors). chicken DT40 Tdp1-/-;hTDP1 cells + 20 nM CPT, ATP luminescence, 48 h. Potency, µM (series often up to 46.2 µM), usual class: inhibitors. 12% of 420,000 active. AID 686979; further: nearly all actives have a fitted effect of over 55% in size
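Cell growth measured by CellTiter-Glo luminescence after a minimum 48 h, 37 C compound exposure with 20 nM CPT in Tdp1-knockout DT40 cells stably expressing hTDP1, seeded 400/well; qHTS titration format.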
DT40 TDP1 no CPT – qHTS for Inhibitors of human tyrosyl-DNA phosphodiesterase 1 (TDP1): qHTS in cells in absence of CPT; 15% of 420,000 active; Potency, µM (highest dose often 46.2 µM), usual class: inhibitors; AID 686978, 2013; DT40 Tdp1-/- hTDP1 cells, no CPT, ATP luminescence, 48 h; further: nearly all actives have a fitted effect of over 55% in size
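No-CPT arm: Tdp1-/-;hTDP1 DT40 cells (400/well) plus compounds, incubated ≥48 hr at 37 °C. Readout CellTiter-Glo luminescence.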
SW480 rerep – inducers of DNA re-replication in SW480 colon cancer cells | SW480 DNA re-replication, Hoechst DNA content imaging, 48 h | Potency, µM (titrated, usually from 46.1 µM), hits mostly activators | 1.8% of 340,000 active | AID 624297; further: nearly all actives have a fitted effect of over 55% in size
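SW480 cells exposed to compounds for 48 hr at 37 C, 5% CO2, then Hoechst-stained 40 min. Nuclear DNA content imaged by fluorescence scanning (405 nm excitation, 500-530 nm emission); re-replication scored as increased high-intensity nuclei.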
MCF10A rereplic – inducers of DNA re-replication in MCF 10A breast cells | MCF 10A DNA re-replication, Hoechst nuclear intensity, 48 h | Potency, µM (series often up to 46.1 µM), actives largely listed as activators | 2.9% of 350,000 active | AID 624296; further: nearly all actives have a fitted effect of over 50% in size
BCR signal inh – blocks chronic active B-cell receptor signaling. ABC-DLBCL IkBa-CBG/CBR reporter, luminescence ratio, 4 h. Potency, µM (titrated, usually from 46.1 µM), most hits filed as inhibitors. 0.05% of 340,000 active. AID 493014; active means well fitted inhibition curve with a large enough effect in the signal ratio, with a control signal flat, not every such curve was filed as active; inconclusive means small, poorly fitted or top-dose-only effect, or effect the other way, or a change in a side signal; the % refers to the signal ratio
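TMD8 human ABC-DLBCL cells with doxycycline-inducible IκBα–green luciferase fusion and unfused red luciferase, in 0.5% FBS medium; compounds up to 46 uM, 4 h at 37C. Green/red luminescence ratio, filter-overlap corrected, fitted to concentration-response curves.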
A number is an active result; . = inactive; ? = inconclusive; / = no result given; [ ] = dose if it differs, or a comment. Unless noted, the call rests on the fitted dose curve; in most records, active means well fitted curve in the direction sought with a large enough effect; inconclusive means small, poorly fitted or top-dose-only effect, or another doubt; inactive means no such curve, though single readings can be large; an effect the other way counts as inactive or inconclusive.

SMILES	IL1B secr inh	DT40 TDP1 CPT	DT40 TDP1 no CPT	SW480 rerep	MCF10A rereplic	BCR signal inh
COc1ccc(S(=O)(=O)NCc2ccccn2)cc1Br	.	.	.	.	.	.
COc1cc(/C=N\NC(=O)c2ccc(Cl)cc2)ccc1Oc1ccc([N+](=O)[O-])cn1	.	.	.	.	.	.
COCCN(CCOC)c1nc(-c2ccc(C)cc2)nc2ccccc12	.	?	18µM	.	?	.
O=C(CCc1ccccc1)N1CCN(c2ccc([N+](=O)[O-])cc2)CC1	.	?	23µM	.	.	?
CC(C)Cn1c(N)c(C(=O)COC(=O)c2cc(C(F)(F)F)nc3c(C(F)(F)F)cccc23)c(=O)n(C)c1=O	/	/	/	.	.	?
NC(=O)C1CCN(c2ccnc3cc(Cl)ccc23)CC1	.	.	.	.	.	.
CCOc1ccc(-c2cc(C(=O)NCC3CCCO3)c3ccccc3n2)cc1 (stereo not drawn)	.	16µM	15µM	.	?	.
O=C(NC1CCN(Cc2ccccc2)CC1)c1ccccc1Cl	.	.	.	.	.	.
CC1CCN(CC(O)COC2CC(C)CCC2C(C)C)CC1 (stereo not drawn)	.	?	16.4µM	?	.	.
COc1ccccc1CNC(=O)CCc1c(C)nc2c(c(C)nn2-c2ccc(C)c(C)c2)c1C	/	.	.	/	/	/
CCCN1CCC(=O)N([C@H](CSc2ccccc2)c2ccccc2)CC1	.	13µM	18µM	.	.	.
CC1=C(C(=O)OC2CCCCC2)C(c2ccc(F)cc2)NC(=O)N1 (stereo not drawn)	-53	.	?	.	.	?
Cc1ccc(NS(=O)(=O)c2ccc(C(=O)NCc3cccnc3)cc2)cc1	.	?	15µM	.	.	?
Cc1ccc(-c2nnc(Nc3ccc(O)cc3)c3ccccc23)cc1S(=O)(=O)N1CCCCC1	/	7.31µM	18.4µM	/	/	/
C=CCC[C@@H](Cc1ccc(F)cc1)C(=O)OC[C@H](C)NC(=O)[C@@H](CC=C)CC(=O)N[C@@H](CO)Cc1ccccc1	.	?	?	.	.	.
O=C(c1ccc(F)cc1)c1c[nH]c(C(=O)NCc2ccco2)c1	?	?	11.6µM	.	.	.
CC1CC(NC(=O)c2c(O)nc3sccn3c2=O)CC(C)(C)C1 (stereo not drawn)	.	?	?	?	.	.
CCCCCCCCCCCCCCCCCCN(CCCCCCCCCCCCCCCCCC)c1ccc(C=O)cc1	/	.	.	/	/	/
Oc1ccccc1N1CCN(c2nc(-c3cccs3)nc3ccccc23)CC1	.	.	?	.	.	.
c1ccc2c(c1)nc(CN1CCOCC1)n1c3ccccc3nc21	.	13µM	16.4µM	.	.	/
Cc1ccc(Sc2ncccc2O)cc1	.	.	.	.	.	/
O=C(OCc1ccccc1)N1CCC2CC1c1cc(/C=C/CCCSc3ncccn3)ccc12 (stereo not drawn)	.	?	23.1µM	/	/	/
OCC#CCSc1nnc(-c2ccccc2Br)o1	.	.	.	?	12µM	?
CN(Cc1cccc(Cl)c1Cl)C(=O)c1cc(S(=O)(=O)N2CCOCC2)ccc1F	?	16µM	21µM	.	?	.
Cc1c(C(=O)N2CCOc3ccc(Cl)cc3C2)sc2ncnc(NCCc3ccccn3)c12	/	.[9.04 µM]	?	/	/	/
SMILES	IL1B secr inh	DT40 TDP1 CPT	DT40 TDP1 no CPT	SW480 rerep	MCF10A rereplic	BCR signal inh
OC[C@@H]1CN(Cc2ccccc2)C[C@H](n2cnc3c(NC4CCCC4)ncnc32)O1	.	?	?	/	/	/
CC1CCCC2(C1)NC(=S)c1c(sc3c1CCCC3)N2 (stereo not drawn)	.	?	3.7µM	.	.	.
COc1ccc2c(c1)C(=O)[C@@H](OC(=O)NCc1ccc3c(c1)OCO3)[C@H](c1ccc(OC)c(Br)c1)O2	/	/	/	?	.	.
Cc1cccc(NC(=O)c2cc(-c3cccnc3)nc3c(C)cccc23)n1	.	?	15µM	.	16µM	.
CN(CC(=O)Nc1cccc(S(=O)(=O)NC2=NCCC2)c1)Cc1ccccc1Cl	.	.	.	.	.	.
Cc1ccc(Nc2c3c(nc4nncn24)CCC3)cc1	/	.	.	/	/	/
c1ccc2c(N3CCOCC3)nc(-c3ccoc3)nc2c1	/	?	.	/	/	/
COc1cc(CN2C(=O)C(Cc3ccccc3)ON=C2c2ncccc2C)cc(OC)c1 (stereo not drawn)	.	?	?	/	/	/
Cc1ccc(N2CC(C(=O)Nc3ccc(C)c(S(=O)(=O)N(C)C)c3)CC2=O)cc1 (stereo not drawn)	.	.	.	.	.	?
Cc1cc(NC(=O)CSc2nc(-c3ccccc3)nc3c2c(=O)n(C)c(=O)n3C)no1	.	.	.	.	.	.
CCCCNC(=O)C1(C)CCC(=O)N1C1CCN(Cc2ccccc2)CC1 (stereo not drawn)	.	.	.	/	/	/
O=C1COc2ccc(C(=O)COC(=O)Cc3ccc(F)cc3)cc2N1	.	.	?	.	.	.
CCCN(CC(=O)Nc1ccccc1OC)C(=O)c1ccc(=O)[nH]c1	.	?	.	.	.	?
CCCOc1ccc(-c2nn(-c3ccccc3)cc2C2NC(=O)NC(C)=C2C(=O)OC)cc1 (stereo not drawn)	/	?	16.4µM	/	/	/
O=C(COC(=O)c1ccc(=O)[nH]c1)Nc1cccc(S(=O)(=O)N2CCOCC2)c1	.	.	.	.	.	.
CC(NC(=O)Nc1cc(Cl)ccc1Cl)c1c(-n2cccc2)sc2c1CCCC2 (stereo not drawn)	/	?	18µM	/	/	/
CCCNC(=O)Nc1ccc2c(c1)N(C)C(=O)c1ccccc1S2	.	.	?	.	.	.
Cc1cccc(/C=N/n2c(-c3cc(-c4ccccc4)n[nH]3)n[nH]c2=S)c1	.	16µM	?	.	?	.
Cc1cccc(Cn2cnc3c(nnn3Cc3ccccc3F)c2=O)c1	.	?	28.2µM	.	?	.
COC(=O)C1CCN(c2ccc([N+](=O)[O-])cc2)CC1	.	.	.	.	.	.
CC(C)CC(=O)N1CCN(c2ccc(NC(=O)c3ccco3)cc2)CC1	.	.	.	.	.	.
O=C(C[n+]1cccc(C(=O)N/N=C/c2cccc([N+](=O)[O-])c2)c1)c1ccccc1	.	.	.	.	.	.
COc1ccc(N2CCN(C(=O)CSc3nnc4n3C(C)(C)Cc3ccccc3-4)CC2)cc1	.	?	20.6µM	.	.	.
